Reference: PubChem BioAssay (NCI)
This is part of a sample that, as a whole, favours compounds with a hit. Of some 79,000 tested, about 15% had one in any assay. Unmarked numbers belong to inactive results. Calls of active or inactive are those of the source. No stated cut-off is given here; in the data, active means growth inhibition above about 70%; inactive means the rest.

Key:
[1] = NCI Yeast Anticancer Drug Screen. Data for the rad50 strain (AID 155);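 further: 0% = growth of vehicle-only cultures of the same strain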; settings: S. cerevisiae rad50 strain growth inhibition, stronger effect = higher value
Procedure, shortened: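 Cells are treated with compound, grown, and their growth is then scored against vehicle-only cultures of the same repair-deficient yeast strain.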

[2] = NCI Yeast Anticancer Drug Screen. Data for the mec2-1 strain (AID 157); settings: S. cerevisiae mec2-1 strain, stronger effect = higher value
Procedure, shortened: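 Test agents were screened against the mec2-1 yeast strain, with defined DNA repair or cell cycle alteration. Growth was scored as inhibition against vehicle-only controls.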

[3] = NCI Yeast Anticancer Drug Screen. Data for the sgs1 mgt1 strain (AID 161);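 further: 0% = growth of cultures given vehicle only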; settings: S. cerevisiae sgs1 mgt1 strain, stronger effect = higher value
Procedure, shortened: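 Mutant yeast exposed to compound; growth scored against vehicle-only wells.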

[4] = NCI Yeast Anticancer Drug Screen. Data for the cln2 rad14 strain (AID 165);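 further: 0% = growth equal to vehicle treated cultures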; settings: S. cerevisiae cln2 rad14 strain, stronger effect = higher value
Procedure, shortened: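 Growth of compound-exposed yeast (cln2 rad14 genotype) measured and expressed as inhibition relative to vehicle.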

[5] = NCI Yeast Anticancer Drug Screen. Data for the bub3 strain (AID 167); settings: S. cerevisiae bub3 mutant strain, stronger effect = higher value
Procedure, shortened: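 Part of a panel of yeast mutants defective in DNA damage repair or cell cycle regulation. Each strain is grown with compound, and inhibition is calculated relative to solvent-treated cultures.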

[6] = NCI Yeast Anticancer Drug Screen. Data for the mlh1 rad18 strain (AID 175); settings: S. cerevisiae mlh1 rad18 strain growth inhibition, stronger effect = higher value
Procedure, shortened: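 In this whole-cell yeast screen, a strain with altered DNA damage repair is challenged with compound, and its growth is measured against matched vehicle-treated controls.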

[7] = at 5.0 µM (retest, dose inferred, filed as 0.5)
[8] = at 50.0 µM (retest, dose inferred, filed as 5.0)

| Compound | growth inhibition [1, 7] | growth inhibition [1, 8] | growth inhibition ([1]; at 50.0 µM) | growth inhibition [2, 7] | growth inhibition [2, 8] | growth inhibition ([2]; at 50.0 µM) | growth inhibition [3, 7] | growth inhibition [3, 8] | growth inhibition ([3]; at 50.0 µM) | growth inhibition [4, 7] [%] | growth inhibition [4, 8] | growth inhibition ([4]; at 50.0 µM) | growth inhibition [5, 7] | growth inhibition [5, 8] | growth inhibition ([5]; at 50.0 µM) | growth inhibition [6, 7] | growth inhibition [6, 8] | growth inhibition ([6]; at 50.0 µM) |
| --- | --- | --- | --- | --- | --- | --- | --- | --- | --- | --- | --- | --- | --- | --- | --- | --- | --- | --- |
| N#C/C(=C1/C(=O)c2ccccc2-c2ccccc21)c1ccccc1 | 92% (active) | 97% (active) | 97.2% (active) | 100% (active) | 99% (active) | 98.2% (active) | 99% (active) | 99% (active) | 97.6% (active) | 61 | 97% (active) | 98.2% (active) | 99% (active) | 98% (active) | 98% (active) | 99% (active) | 99% (active) | 98.7% (active) |
| Oc1ccc(C(c2ccccc2)(c2ccccc2)c2ccccc2)cc1O | -8% | 99% (active) | 98.2% (active) | -2% | 100% (active) | 98.7% (active) | -4% | 99% (active) | 98.3% (active) | 0 | 97% (active) | 97.4% (active) | -4% | 99% (active) | 98% (active) | 0% | 99% (active) | 98% (active) |
| CC(C)(Br)C(=O)c1ccc([N+](=O)[O-])o1 | 49% | 99% (active) | 90.6% (active) | 62% | 100% (active) | 93.5% (active) | 85% (active) | 100% (active) | 89.4% (active) | 51 | 99% (active) | 84.2% (active) | 42% | 99% (active) | 91.8% (active) | 91% (active) | 99% (active) | 91% (active) |
| OCCSC(=S)Nc1ccc(Cl)c(Cl)c1 | 47% | 99% (active) | 99.6% (active) | 10% | 100% (active) | 99.7% (active) | 78% (active) | 100% (active) | 99.8% (active) | 0 | 99% (active) | 99.5% (active) | 44% | 99% (active) | 99.8% (active) | 85% (active) | 99% (active) | 99.5% (active) |
| O=C(O)C(SC1=NNC2(C(=O)N1)c1ccccc1-c1ccccc12)SC1=NNC2(C(=O)N1)c1ccccc1-c1ccccc12 | 4% | 96% (active) | 97.5% (active) | -19% | 92% (active) | 96.3% (active) | 2% | 96% (active) | 97.4% (active) | 4 | 66% | 95.8% (active) | 9% | 93% (active) | 98% (active) | -15% | 95% (active) | 97.3% (active) |
| C[Si](C)(C)C1=C([Si](C)(C)C)C(Cl)(Cl)C1=O | 10% | 32% | 12% | 12% | 17% | 9.35% | 20% | 49% | 72.2% (active) | 6 | 40% | 45.5% | 16% | 33% | 29.2% | 18% | 38% | 32.4% |
| CC(=O)NNc1nc(C)c(C(=O)NNC(=O)C(=O)Nc2ccc(Cl)cc2Cl)s1 | 1% | 82% (active) | 54.6% | 1% | 94% (active) | 39.4% | 5% | 87% (active) | 53.2% | -4 | 85% (active) | -38.2% | 5% | 89% (active) | 45.4% | -2% | 89% (active) | 73.9% (active) |
| CCOC(=O)C1CCC(=O)O1 (stereo unspecified) | -4% | 43% | -14% | 3% | 87% (active) | 7.85% | 4% | 78% (active) | 2.4% | -23 | 36% | 16.6% | 2% | 93% (active) | 10.8% | -1% | 95% (active) | -1.15% |
| Cc1[nH]c2c(C)cccc2c1C1Cc2ccccc2N1 (stereo unspecified) | 3% | 99% (active) | 98.4% (active) | -1% | 99% (active) | 98.8% (active) | -12% | 98% (active) | 98.8% (active) | -5 | 98% (active) | 98.5% (active) | 6% | 98% (active) | 98.7% (active) | 4% | 98% (active) | 98.2% (active) |
| Oc1[nH]c2ccccc2c1N=NC(=S)N1CCCC1 | 15% | 65% | 33.5% | 5% | 64% | 58.6% | 7% | 42% | 54.6% | 11 | 48% | 55% | 26% | 74% (active) | 61.6% | 13% | 68% | 57.8% |
| CN(C)CC(=O)OCC[N+](C)(C)C | -3% | -2% | -22.1% | -6% | -5% | -15.1% | -3% | -3% | -12.7% | -15 | -10% | 56.4% | 6% | 30% | 15.4% | -4% | 1% | -15.9% |
| CSC1NNC2(C(=O)N1)c1ccccc1-c1ccccc12 (stereo unspecified) | -2% | 96% (active) | 87.3% (active) | -15% | 98% (active) | 87.9% (active) | 2% | 96% (active) | 90.7% (active) | 9 | 96% (active) | 88.5% (active) | 13% | 97% (active) | 91.7% (active) | -1% | 96% (active) | 88.8% (active) |
